Among the data in PubChem BioAssay AID624267 (The Scripps Research Institute Molecular Screening Center, 2012) are inhibition values, retold here.

The inhibition is the drop in the measured response relative to a control, in per cent.

Where “and” joins values, the source holds several entries; their conditions need not be identical. Equal entries are not always repeated. Screen size: about 360,000 compounds; about 1,400 (0.39%) were called active. No stated cut-off is given here; in the data, active means inhibition above about 21%; inactive means the rest. This excerpt belongs to a sample that is enriched for actives.

This test deals with Receptor-interacting serine/threonine-protein kinase 2 (Homo sapiens) (UniProt O43353). In words: NOD2-RIPK2 binding disruptors in cells, primary screen, fluorescence, CHO cells, BLA complementation (AID 624267).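 Further: 0% = vehicle only and 100% = reference blocker.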 Particulars: CHO BLA complementation NOD2-RIPK2, CCF4 ratio; at 4.98 µM; hits give high values.
Chain of Receptor-interacting serine/threonine-protein kinase 2 (Homo sapiens) (O43353 whole entry, looked up): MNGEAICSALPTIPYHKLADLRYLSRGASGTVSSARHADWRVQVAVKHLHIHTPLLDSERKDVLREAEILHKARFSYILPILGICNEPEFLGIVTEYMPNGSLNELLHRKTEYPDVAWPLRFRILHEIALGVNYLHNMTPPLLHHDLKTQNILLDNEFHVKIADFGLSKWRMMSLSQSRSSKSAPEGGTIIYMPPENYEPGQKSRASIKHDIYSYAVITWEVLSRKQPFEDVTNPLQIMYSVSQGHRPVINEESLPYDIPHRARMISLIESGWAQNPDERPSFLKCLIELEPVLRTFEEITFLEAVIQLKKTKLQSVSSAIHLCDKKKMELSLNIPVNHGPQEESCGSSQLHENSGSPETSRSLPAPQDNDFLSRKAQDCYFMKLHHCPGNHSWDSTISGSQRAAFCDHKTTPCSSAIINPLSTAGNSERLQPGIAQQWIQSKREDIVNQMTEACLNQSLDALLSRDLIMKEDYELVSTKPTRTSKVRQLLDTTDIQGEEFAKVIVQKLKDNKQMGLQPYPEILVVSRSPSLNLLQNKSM
As for `CN(CC(=O)Nc1ccc(F)cc1)CC(=O)N1CCCCC1`, the inhibition was 3.04% (inactive).

For the molecule `CCc1nnc(NC(=O)CSc2nc3c(c(=O)n2-c2ccccc2OC)SCC3)s1`, the inhibition is -4.66% (inactive).

In the case of `O=C(Oc1ccccc1Cl)c1ccc(N2CCOCC2)c([N+](=O)[O-])c1`, the inhibition is 1.05% (inactive).

Regarding `CC(C)CC(=O)N=C1SC2CS(=O)(=O)CC2N1CCc1ccccc1` (centres undefined), the inhibition was -9.18% (inactive).

On to `O=C1N(c2ccc(Cl)cc2)C(c2ccc(Cl)cc2)N2CCCN12` (centres undefined), for which the inhibition was 8.61% (inactive).

In the case of `O=C(CN1CCOCC1)Nc1c2c(nc3c1CCC3)CCC2`, the inhibition is -11.5% (inactive).

Turning to `COc1cc(/C=N/NC(=O)Nc2ccccc2)ccc1OCCOc1ccccc1C`, the inhibition is 9.59% (inactive).

For the molecule `Cc1nnc(SCC(=O)NC2CCCC2)s1`, the inhibition was -7.66% (inactive).

Regarding `Cc1ccsc1-c1cc(C(=O)O)c2c(ccc3ccccc32)n1`, the inhibition was 0.09% (inactive).

On to `CC(=O)N1CCN(S(=O)(=O)c2cccc(C(=O)NC3CCC(C)CC3)c2)CC1` (centres undefined), for which the inhibition is -9.28% (inactive).

For the molecule `Cc1cccc(NC(=O)Cn2c(=O)n(Cc3ccccc3)c(=O)c3c(C)c(C)sc32)c1`, the inhibition is -1.85% (inactive).

Take `CN(CCC(=O)Nc1cc(S(=O)(=O)N(C)C)ccc1Cl)CC(=O)Nc1ccc(F)cc1`: the inhibition is -1.55% (inactive).

Turning to `O=C(/C=C/c1ccc(N2CCOCC2)cc1)c1ccccc1`, the inhibition is 30.6% (active).

In the case of `O=C(CCCN1C(=O)CSc2ncccc21)N1CCN(c2cccc(C(F)(F)F)c2)CC1`, the inhibition was 3.16% (inactive).

In the case of `O=C(N[C@@H](Cc1ccccc1)C(=O)OCc1ccccc1)c1nc[nH]c1C(=O)N[C@@H](Cc1ccccc1)C(=O)OCc1ccccc1`, the inhibition is -4.2% (inactive).

With `O=C(Nc1ccccc1)c1nnsc1S(=O)(=O)c1ccc(Cl)cc1`, the inhibition was 56.9% (active).

With `O=C(CNS(=O)(=O)c1ccc2ccccc2c1)Nc1ccc(F)c(F)c1F`, the inhibition is -7.54% (inactive).

For `CCOc1ccc(S(=O)(=O)N2CCN(C(=O)c3oc4ccccc4c3C)CC2)cc1`, the inhibition is -8.52% (inactive).

As to `CC(=O)Nc1ccc(NC(=O)C(C)OC(=O)c2ccccc2C(=O)c2ccc(Cl)c([N+](=O)[O-])c2)cc1` (centres undefined), the inhibition was 3.48% (inactive).

Take `O=C(/C=C/c1ccc(Cl)c([N+](=O)[O-])c1)c1ccc(O)cc1`: the inhibition was 28.9% (active).

In the case of `O=C1C(C=NCC2CCCO2)=C(O)c2ccccc21` (centres undefined), the inhibition was -5.23% (inactive).

In the case of `CC(=O)Nc1ccc(C=Cc2ccc([N+](=O)[O-])cc2)cc1`, the inhibition was 23.5% (active).

For `N#Cc1cc([N+](=O)[O-])ccc1NC(=O)COC(=O)c1cnccn1`, the inhibition is -8.54% (inactive).

`O=C(CN1CCN(S(=O)(=O)c2ccc(F)cc2)CC1)NC1CC1`: the inhibition was 0.22% (inactive).

On to `COc1cc(C(O)c2nc(-c3cccc(C(=O)O)c3)cs2)ccc1F` (centres undefined), for which the inhibition is -2.31% (inactive).

For `O=C(O)CCS(=O)(=O)c1ccc(-c2ccccc2)cc1`, the inhibition was -5.35% (inactive).

Turning to `CC(OC(=O)CNS(=O)(=O)/C=C/c1ccccc1)C(=O)Nc1ccc(S(=O)(=O)N2CCCC2)cc1` (centres undefined), the inhibition is -14.5% (inactive).

Turning to `O=C(NN=Cc1ccc(N2CCOCC2)cc1)c1cc2ccccc2cc1O`, the inhibition was 30.5% (active).

With `COc1cc2[nH]c(O)c(C=O)c2cc1OC`, the inhibition was -11.7% (inactive).

In the case of `O=C(CNC(=O)c1ccccc1)NCC(=O)OCc1ccc(Cl)cc1`, the inhibition is 1.19% (inactive).

Take `O=C1NC(=O)C2C1C(c1ccc([N+](=O)[O-])cc1)=NN2Cc1ccccc1` (centres undefined): the inhibition was 43.2% (active).

With `COCCCn1c(Cc2csc(Nc3cccc(Cl)c3)n2)nnc1SCC(=O)OC1CCCCC1`, the inhibition is -7.45% (inactive).

Consider `COc1ccc(-c2nc3cnccn3c2NC2CCCCC2)cc1-c1cccc(Cl)c1`, for which the inhibition was 27.1% (active) and 52.4% (active).

Regarding `COc1ccc(C2CC(c3cccs3)=NN2c2nc(C)c(C(C)=O)s2)cc1OC` (centres undefined), the inhibition was 6.76% (inactive).

As to `CCN(CCO)C(=S)Nc1cc(C(=O)OC)ccc1C(=O)OC`, the inhibition is -1.65% (inactive).

For the molecule `CCOC(=O)Cc1c(C)nc2c(C#N)c(C)nn2c1C`, the inhibition was 1.59% (inactive).

As for `COCCCn1c(SCc2cccc(OC)c2)nc2cc(OC)c(OC)cc2c1=N`, the inhibition is 12.2% (inactive).

As for `FC(F)Oc1ccccc1C1CC(c2ccc(Br)s2)Nc2ncnn21` (centres undefined), the inhibition is -2.05% (inactive).

`O=C(COc1nsnc1N1CCOCC1)Nc1ccccc1Cl`: the inhibition is -6.94% (inactive).

With `COc1ccc(CNC(=O)CN2CCC(n3nnc4cc(F)ccc43)CC2)cc1`, the inhibition was -4.66% (inactive).

As to `Cc1csc(NC(=O)C2CCCN2C(=O)OCC(C)C)n1` (centres undefined), the inhibition was -2.47% (inactive).

For the molecule `Cc1c(-c2ccccc2)cn2c1-c1ccc(C)n1CC2`, the inhibition is -12.5% (inactive).

Consider `O=C(NC1=CC(=O)c2ccccc2C1=O)c1ccccc1`, for which the inhibition is 60.6% (active).

For the molecule `CCOc1ccc(S(=O)(=O)NCc2ccc3c(c2)OCO3)cc1C`, the inhibition is -3.55% (inactive).

With `O=[N+]([O-])c1ccc(C(S(=O)(=O)Cc2ccccc2)S(=O)(=O)Cc2ccccc2)cc1`, the inhibition was -0.41% (inactive).

`C[C@H]1CN([C@@H](C)CO)C(=O)c2cc(-c3cccc(F)c3)cnc2O[C@@H]1CN(C)S(C)(=O)=O`: the inhibition was 21.8% (active).

Take `O=C(CSc1ncn[nH]1)Nc1nc(-c2cccc([N+](=O)[O-])c2)cs1`: the inhibition was 21.5% (active).

As to `CN1CCN(/N=C2/C(=O)Nc3ccc([N+](=O)[O-])cc32)CC1`, the inhibition was 1.73% (inactive).

As for `Cc1cc2oc3ccc(NCCC4CCCN4C)cc3c(=O)c2cc1C` (centres undefined), the inhibition was 41.2% (active).

As for `CCc1ccccc1N(CC(=O)N1CCN(c2ccccc2F)CC1)S(C)(=O)=O`, the inhibition is -2.64% (inactive).

Take `CCC(CC)COC(=O)C1=C(C)NC(=O)NC1c1ccc([N+](=O)[O-])cc1` (centres undefined): the inhibition is 7.52% (inactive).

Regarding `COc1ccccc1C(=O)NC(CCSC)C(=O)N1CCN(C/C=C/c2ccccc2)CC1` (centres undefined), the inhibition was 0.75% (inactive).

As to `CCCn1nc(Oc2nc(NC(C)C)nc(N(C)C)n2)ccc1=O`, the inhibition was -6.09% (inactive).

Regarding `COc1ccc(-c2cnc(SCCNC(=O)c3ccc4c(c3)OCO4)[nH]2)cc1`, the inhibition was -2.11% (inactive).

`COc1ccc(C(C)=O)cc1CN1C(=O)NC2(CCCCC2C)C1=O` (centres undefined): the inhibition was -6.26% (inactive).

For `COC(=O)Cc1cc(=O)oc2c(C)c(O)ccc12`, the inhibition is 33.2% (active).

On to `O=C(CSc1ncn[nH]1)Nc1nsc(-c2ccccc2)n1`, for which the inhibition was 1.03% (inactive).

With `COCCCNC(=S)N1CCCC(c2nc3cc(C)c(C)cc3[nH]2)C1` (centres undefined), the inhibition was -3.68% (inactive).

As for `O=[N+]([O-])c1ccc(N/N=C/c2ccccc2)cc1`, the inhibition is 24.8% (active).

For the molecule `Cc1ccnc(NC(=O)CCC(=O)N(CC(=O)NCCc2ccccc2)Cc2cccs2)c1`, the inhibition is 0.75% (inactive).

In the case of `CC(C)(C)C(=O)/C(C#N)=C/c1ccc(O)cc1`, the inhibition is -19.2% (inactive).

On to `O=C(CN1CCCCC1)N1c2ccccc2Sc2ccc(C(F)(F)F)cc21`, for which the inhibition is 1.57% (inactive).

Consider `O=C(CCC(=O)N1CCCC1)Nc1ccc([N+](=O)[O-])cc1`, for which the inhibition is -7.75% (inactive).

`Cc1cccc(N2Cc3ccccc3C2=NC(=O)c2ccc(Cl)nc2)c1`: the inhibition is 1.35% (inactive).

Turning to `O=C(OCc1nnc(-c2ccccc2)o1)c1ccc2c(c1)C(=O)N(CCc1ccccc1)C2=O`, the inhibition is 9.8% (inactive).

Turning to `CC(C)(C)OC(=O)N1CCC(NC(=O)c2[nH]cnc2C(=O)N[C@@H](Cc2ccccc2)C(=O)OCc2ccccc2)CC1`, the inhibition was 30.1% (active).

Take `O=C(/C=C/Sc1ncn[nH]1)c1ccc(Cl)cc1`: the inhibition is 21.3% (active).

In the case of `Cc1cccc(-n2ncc(Cl)c(Cl)c2=O)c1`, the inhibition is 32.6% (active).

For `COc1ccc(-c2nc3cc(C)ccn3c2NC2CCCCC2)cc1SC1CCCCC1`, the inhibition is -6.71% (inactive) and 17.4% (inactive).

Consider `CN(C)CCCO/N=C(\c1ccccc1)c1ccncc1`, for which the inhibition was -6.88% (inactive).

Turning to `Cc1ccccc1CNC(=O)CCC(=O)N1Cc2ccccc2Oc2ncccc21`, the inhibition was -3.11% (inactive).

As for `Cc1ccc(CS(=O)(=O)CCC(=O)NCc2ccc(F)cc2)cc1`, the inhibition is 10.2% (inactive).

For `COC(=O)c1ccccc1N=NNc1ccc([N+](=O)[O-])cc1`, the inhibition was 2.92% (inactive).

Take `Cc1ccc(S(=O)(=O)n2cnc3ccccc32)c(C)c1`: the inhibition was 3.17% (inactive).

As for `CCN(C(=O)Cc1nc(N)n[nH]1)C1(C(=O)Nc2ccccc2)CCCCC1`, the inhibition is -2.08% (inactive).

For `O=C(CNC(=O)Cc1ccccc1)NCC(=O)OCC(=O)c1ccccc1Cl`, the inhibition is -8.44% (inactive).

With `COc1ccc(C(C(=O)NCc2ccccc2)n2c(=O)c(-c3ccccc3)nc3ccccc32)cc1` (centres undefined), the inhibition was -6.05% (inactive).

On to `COc1ccc(NC(C)=O)cc1NC(=O)CN1CCN(C2c3ccccc3-c3ccccc32)CC1`, for which the inhibition was -1.12% (inactive).

On to `Brc1ccc(C2=CC(c3ccco3)n3ncnc3N2)cc1` (centres undefined), for which the inhibition is 24.6% (active).

Take `Cc1ccc(S(=O)(=O)N2CCN(C(=O)c3cc(S(=O)(=O)N4CCOCC4)ccc3F)CC2)cc1`: the inhibition was -18.2% (inactive).

Take `C[C@@H]1CN([C@H](C)CO)C(=O)c2cc(-c3ccc(F)cc3)cnc2O[C@H]1CN(C)C(=O)c1ccc(F)cc1`: the inhibition is -5.43% (inactive).

For the molecule `C/C(=N\NS(=O)(=O)c1ccc(Cl)cc1)c1ccc(NC(=O)c2ccco2)cc1`, the inhibition is 7.02% (inactive).

Regarding `O=[N+]([O-])c1ccc(Oc2ccc(F)cc2Br)c2ccncc12`, the inhibition is -1.06% (inactive).

For the molecule `COc1ccc(CCNC(=O)CCc2cn(C)c3ccccc23)c(OC)c1`, the inhibition was 3.29% (inactive).

Take `Cc1ccc(NC(=O)CCCNC(=O)c2ccc(Cl)cc2)cc1S(=O)(=O)N1CCOCC1`: the inhibition is -6.45% (inactive).

For the molecule `COc1ccc(NC(=O)/C(Cl)=C(/Cl)S(=O)Cc2ccc(C)cc2)cn1` (centres undefined), the inhibition was 95.1% (active).

For `CCCCCNC(=O)C(c1ccc(OC)cc1)n1c(=O)c(-c2ccccc2)nc2ccccc21` (centres undefined), the inhibition was -13.6% (inactive).

As for `O=C(Cn1nc(C(=O)O)c2ccccc2c1=O)Nc1ccc(F)cc1`, the inhibition was -5.34% (inactive).

On to `COc1cc(NS(=O)(=O)c2ccc3ccccc3c2)c2ncccc2c1`, for which the inhibition was 29.3% (active).

As to `O=C(O)COc1ccc(/C=N/O)cc1Br`, the inhibition was 11.6% (inactive).

On to `Cc1cc(C)n2nc(C(=O)OCC(=O)N(CCC#N)c3ccc(F)cc3)nc2n1`, for which the inhibition was 5.67% (inactive).

Turning to `Cc1ccc(N(C(=O)c2sc(C)nc2C)C(C(=O)NC(C)(C)C)c2ccncc2)cc1` (centres undefined), the inhibition is -19.7% (inactive).

Regarding `CC(C)CNC(=S)NNC(=O)c1nn(C)cc1Cl`, the inhibition is -4.5% (inactive).

For the molecule `CC(C)(C)C1CCC(C(=O)NCC(c2cccs2)N2CCOCC2)CC1` (centres undefined), the inhibition was 2.5% (inactive).
